According to PubChem BioAssay (EPA / NIEHS):
The source made the active and inactive calls. The calls were made as follows: active = hit-call score of the fitted dose curve at least 0.9, where 1 is the maximum; inactive = score below 0.9.

Legend:
[1] = read-out: Macrophage colony-stimulating factor (MCSF), CSF1 (gene 1435); experiment: BSK_hDFCGF_MCSF: BioMAP Diversity Plus: hDFCGF Assay for Macrophage colony-stimulating factor (MCSF) Biomarker Activity (AID 2283060); details: primary human foreskin fibroblasts; actives raise or lower the signal
Outline: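 fibroblasts (human foreskin, primary), 24 h post-dose; M-CSF by ELISA; bidirectional fit, DMSO = baseline.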

[2] = BSK_hDFCGF_SRB: Viability Assessment in the BioMAP Diversity Plus: hDFCGF Assay (AID 2283061); details: primary human foreskin fibroblasts;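 also: cells exposed to compound for 24 h before the read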
Outline: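 SRB-based viability read on primary human skin fibroblasts at 24 h: TCA fixation, 0.1% dye, 560 nm. Gain or loss of signal is fitted against the DMSO negative control.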

[3] = read-out: TIMP metallopeptidase inhibitor 1 (TIMP1), TIMP1 (gene 7076); experiment: BSK_hDFCGF_TIMP1: BioMAP Diversity Plus: hDFCGF Assay for TIMP metallopeptidase inhibitor 1 (TIMP1) Biomarker Activity (AID 2283062); details: primary human foreskin fibroblasts; actives raise or lower the signal
Outline: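 Bidirectional curve fitting against DMSO baseline yielded this endpoint, based on ELISA detection of TIMP-1 in primary human foreskin fibroblasts exposed to compound for 24 h.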

[4] = read-out: Matrix Metallopeptidase 1 (MMP1), MMP1 (gene 4312); experiment: BSK_hDFCGF_MMP1: BioMAP Diversity Plus: hDFCGF Assay for Matrix Metallopeptidase 1 (MMP1) Biomarker Activity (AID 2283064); details: primary human foreskin fibroblasts; actives raise or lower the signal
Outline: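 MMP1 levels quantified by ELISA 24 h after dosing human dermal fibroblast cultures, with parallel SRB total-protein staining for overt cytotoxicity. Data fitted in both directions against DMSO baseline.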

[5] = read-out: Vascular cell adhesion molecule 1 (VCAM1), VCAM1 (gene 7412); experiment: BSK_hDFCGF_VCAM1: BioMAP Diversity Plus: hDFCGF Assay for Vascular cell adhesion molecule 1 (VCAM1) Biomarker Activity (AID 2283065); details: primary human foreskin fibroblasts; actives raise or lower the signal
Outline: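 Measured after 24 h chemical treatment of primary human skin fibroblasts, VCAM-1 was detected by ELISA and concentration-response analysed in both directions versus DMSO vehicle.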

[6] = read-out: Plasminogen activator inhibitor-1 (PAI1), SERPINE1 (gene 5054); experiment: BSK_hDFCGF_PAI1: BioMAP Diversity Plus: hDFCGF Assay for Plasminogen activator inhibitor-1 (PAI1) Biomarker Activity (AID 2283066); details: primary human foreskin fibroblasts; actives raise or lower the signal
Outline: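 Human skin fibroblast cultures receive chemical for 24 h before PAI-1 is measured by ELISA; signal changes are fitted bidirectionally against DMSO-treated wells.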

[7] = read-out: Interferon-gamma inducible Protein 10 (IP10), CXCL10 (gene 3627); experiment: BSK_KF3CT_IP10: BioMAP Diversity Plus: KF3CT Assay for Interferon-gamma inducible Protein 10 (IP10) Biomarker Activity (AID 2283068); details: primary human keratinocytes with fibroblasts; actives raise or lower the signal
Outline: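 In a primary skin co-culture of keratinocytes and fibroblasts, IP-10 is quantified by ELISA at 24 h after dosing. SRB staining of parallel wells monitors overt toxicity. Curves are fitted both directions against DMSO.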

[8] = BSK_KF3CT_SRB: Viability Assessment in the BioMAP Diversity Plus: KF3CT Assay (AID 2283069); details: primary human keratinocytes with fibroblasts;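 also: total protein by sulforhodamine B staining as a cytotoxicity measure; read 24 h after compound addition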
Outline: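 Cytotoxicity was gauged by SRB staining (0.1% SRB, 10% TCA fixation, 560 nm) of parallel cultures at 24 h. The cells were primary human skin keratinocytes co-cultured with fibroblasts, and activity was fitted in both directions against DMSO.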

[9] = read-out: Interleukin-1 alpha (IL1a), IL1A (gene 3552); experiment: BSK_KF3CT_IL1a: BioMAP Diversity Plus: KF3CT Assay for Interleukin-1 alpha (IL1a) Biomarker Activity (AID 2283070); details: primary human keratinocytes with fibroblasts; actives raise or lower the signal
Outline: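 IL-1a was detected by ELISA 24 h after chemical treatment of a co-culture of human skin keratinocytes and foreskin fibroblasts. Gain or loss of signal was fitted against the DMSO baseline.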

[10] = read-out: TIMP metallopeptidase inhibitor 2 (TIMP2), TIMP2 (gene 7077); experiment: BSK_KF3CT_TIMP2: BioMAP Diversity Plus: KF3CT Assay for TIMP metallopeptidase inhibitor 2 (TIMP2) Biomarker Activity (AID 2283071); details: primary human keratinocytes with fibroblasts; actives raise or lower the signal
Outline: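 Measurements come from ELISA detection of TIMP-2 at 24 hours in a dosed human keratinocyte and foreskin fibroblast co-culture. DMSO serves as negative control and baseline.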

[11] = read-out: C-C motif chemokine 2 (Homo sapiens) (UniProt P13500); experiment: BSK_KF3CT_MCP1: BioMAP Diversity Plus: KF3CT Assay for Monocyte Chemoattractant Protein 1 (MCP1/CCL2) Biomarker Activity (AID 2283073); details: primary human keratinocytes with fibroblasts; actives raise or lower the signal
Outline: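 Biomarker MCP-1 is measured by ELISA in primary human keratinocytes co-cultured with foreskin fibroblasts, 24 h after chemical treatment; DMSO serves as the negative control and activity baseline.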

[12] = read-out: Matrix Metallopeptidase 9 (MMP9), MMP9 (gene 4318); experiment: BSK_KF3CT_MMP9: BioMAP Diversity Plus: KF3CT Assay for Matrix Metallopeptidase 9 (MMP9) Biomarker Activity (AID 2283074); details: primary human keratinocytes with fibroblasts; actives raise or lower the signal
Outline: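 MMP-9 quantified by ELISA after 24 h chemical treatment of primary human skin keratinocyte/fibroblast co-cultures; gain or loss fitted against DMSO, with parallel SRB staining (0.1% SRB, 560 nm) for overt cytotoxicity.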

[13] = read-out: urokinase plasminogen activator (uPA), PLAU (gene 5328); experiment: BSK_KF3CT_uPA: BioMAP Diversity Plus: KF3CT Assay for urokinase plasminogen activator (uPA) Biomarker Activity (AID 2283075); details: primary human keratinocytes with fibroblasts; actives raise or lower the signal
Outline: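 ELISA read-out of uPA 24 h after dosing human skin keratinocytes co-cultured with foreskin fibroblasts. Signal change fitted both ways relative to DMSO; sulforhodamine B on parallel cultures marks overt cytotoxicity.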

CD40, CD40 (gene 958) = experiment: BSK_LPS_CD40: BioMAP Diversity Plus: LPS Assay for CD40 Biomarker Activity (AID 2283076); details: primary human HUVEC with PBMC; actives raise or lower the signal
Outline: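 Using a multiplexed primary human co-culture (umbilical vein endothelium plus PBMC), CD40 was read by ELISA 24 h after dosing, with cytotoxicity tracked by sulforhodamine B staining of parallel cultures and activity fitted bidirectionally versus DMSO.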

[14] = read-out: E-selectin (Homo sapiens) (UniProt P16581); experiment: BSK_LPS_Eselectin: BioMAP Diversity Plus: LPS Assay for Eselectin Biomarker Activity (AID 2283077); details: primary human HUVEC with PBMC; actives raise or lower the signal
Outline: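 Dose chemical onto LPS-driven HUVEC/PBMC co-culture; after 24 h, run ELISA for E-selectin; fit up- and down-going responses relative to DMSO control.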

[15] = read-out: Interleukin-8 (IL8), CXCL8 (gene 3576); experiment: BSK_LPS_IL8: BioMAP Diversity Plus: LPS Assay for Interleukin-8 (IL8) Biomarker Activity (AID 2283078); details: primary human HUVEC with PBMC; actives raise or lower the signal
Outline: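 In this LPS system, chemical-treated human umbilical vein endothelium/PBMC co-cultures were harvested at 24 h for IL-8 ELISA.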

[16] = BSK_LPS_SRB: Viability Assessment in the BioMAP Diversity Plus: LPS Assay (AID 2283079); details: primary human HUVEC with PBMC;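 also: total protein by sulforhodamine B absorbance as a cytotoxicity measure; measured one day after compound addition; fitted in both directions against DMSO so loss or gain of signal counts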
Outline: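 Cytotoxicity endpoint in human endothelial–PBMC co-culture: 24 h exposure, then SRB (0.1%) staining, 560 nm read.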

Measured: outcome

Chain of E-selectin (Homo sapiens) (P16581 whole entry, looked up): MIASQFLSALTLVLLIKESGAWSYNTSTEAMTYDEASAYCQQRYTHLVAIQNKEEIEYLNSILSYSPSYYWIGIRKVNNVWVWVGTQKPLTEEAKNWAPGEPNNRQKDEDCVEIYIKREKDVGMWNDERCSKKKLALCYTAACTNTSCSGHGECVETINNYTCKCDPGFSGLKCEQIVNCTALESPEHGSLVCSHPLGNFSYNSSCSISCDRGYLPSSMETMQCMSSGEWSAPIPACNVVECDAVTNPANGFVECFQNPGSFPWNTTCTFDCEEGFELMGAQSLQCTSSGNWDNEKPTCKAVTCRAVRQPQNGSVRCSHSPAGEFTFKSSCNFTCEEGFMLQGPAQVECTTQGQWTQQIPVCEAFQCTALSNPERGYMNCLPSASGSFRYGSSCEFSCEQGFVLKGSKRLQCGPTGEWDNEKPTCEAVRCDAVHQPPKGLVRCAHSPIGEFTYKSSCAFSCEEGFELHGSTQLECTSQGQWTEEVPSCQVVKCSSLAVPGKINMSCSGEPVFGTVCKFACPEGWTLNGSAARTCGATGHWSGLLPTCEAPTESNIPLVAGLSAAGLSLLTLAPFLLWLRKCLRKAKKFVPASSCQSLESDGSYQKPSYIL

O=C(O)C(F)(F)C(F)(F)F
inactive: all assays above

O=C(O)C(F)(OC(F)(F)C(F)(OC(F)(F)C(F)(OC(F)(F)C(F)(F)C(F)(F)F)C(F)(F)F)C(F)(F)F)C(F)(F)F (stereo not drawn)
inactive: all assays above

FC(F)(F)C(F)(F)C(F)(F)C(F)(F)CCI
inactive: all assays above

FC(F)(F)C(F)(F)C(F)(F)C(F)(F)C(F)(F)C(F)(F)C(F)(F)C(F)(F)F
inactive: all assays above
